Results taken from PubChem BioAssay (NCATS).
Inconclusive results are not listed. Activity calls are given as the source filed them. Unless noted, calls follow the shape of the dose curve; as a rule, active = well fitted curve in the direction sought with a large enough effect; inconclusive = small, poorly fitted or top-dose-only effect, or another doubt; inactive = no such curve, though single readings can be large; an effect the other way counts as inactive or inconclusive.

Columns and labels:
[1] = Confirmation and Secondary Assay for Modulators of Hemoglobin Beta Chain Splicing at IVS2 654 locus (AID 910);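 also: per-well total GFP intensity by laser scanning cytometry after 2-day treatment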
Summary of the method: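 HeLa cells stably carrying EGFP interrupted by mutant beta-globin IVS2-654 intron (CMV-driven) were treated with compound for 2 days at 37C; corrected splicing was scored as total peak GFP intensity per well (488 nm excitation, 500-520 nm emission).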

[2] = S16 Schwann cell viability assay (CellTiter-Glo assay) (AID 624031);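 also: cellular ATP luminescence as a viability measure; nearly all actives have a fitted effect of over 70% in size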
Summary of the method: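 Native S16 Schwann cells (rat), serum-containing medium, overnight attachment then 24 h drug exposure at 37 °C/5% CO2. CellTiter-Glo ATP signal; normalized to cell-free and vehicle wells.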

[3] = S16 Schwann cell PMP22 intronic element firefly luciferase assay (AID 624032); also: nearly all actives have a fitted effect of over 30% in size; also: potency is read from the fitted curve at half-maximal effect
Summary of the method: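 Rat S16 Schwann cells stably carrying a PMP22 intronic element-driven Fluc reporter were seeded overnight, then exposed to compounds for 24 h at 37 °C. Luminescence was normalized to PTC124 (positive control) and DMSO (0% activity).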

[4] = S16 Schwann cell PMP22 intronic element beta-lactamase assay (AID 624044; calls by dose curve; also: nearly all actives have a fitted effect of over 15% in size)
Summary of the method: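 Rat S16 Schwann cells with beta-Lac driven by a PMP22 intronic element, compound-treated 24 h at 37 °C. LiveBLAzer FRET B/G read: 460 nm normalized to potassium clavulanate vs DMSO; 535 nm FRET as viability; concentration-effect curves classified.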

CP192 = assay: qHTS profiling for inhibitors of Plasmodium falciparum proliferation (AID 504749); also: nearly all actives have a fitted effect of over 60% in size; also: potency is read from the fitted curve at half-maximal effect; settings: P. falciparum in erythrocytes, SYBR Green DNA, 72 h; series mostly up to 28.7 µM
Summary of the method: (§1)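 P. falciparum-infected erythrocytes (0.3% parasitemia, 2.5% hematocrit final) were exposed to compounds for 72 h at 37 C in 5% CO2, then lysed with SYBR Green buffer overnight at room temperature; parasite DNA fluorescence was normalized to artemisinin and DMSO controls.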

CP203 = assay: as above; settings: P. falciparum in erythrocytes, SYBR Green DNA, 72 h; series mostly up to 28.7 µM
Summary of the method: as §1

CP211 = assay: as above; settings: P. falciparum in erythrocytes, SYBR Green DNA, 72 h; series mostly up to 28.7 µM
Summary of the method: as §1

CP266 = assay: as above; settings: P. falciparum in erythrocytes, SYBR Green DNA, 72 h; series mostly up to 28.7 µM
Summary of the method: as §1

CP268 = assay: as above; settings: P. falciparum in erythrocytes, SYBR Green DNA, 72 h; series mostly up to 28.7 µM
Summary of the method: as §1

CP269 = assay: as above; settings: P. falciparum in erythrocytes, SYBR Green DNA, 72 h; series mostly up to 28.7 µM
Summary of the method: as §1

CP297 = assay: as above; settings: P. falciparum in erythrocytes, SYBR Green DNA, 72 h; series mostly up to 28.7 µM
Summary of the method: as §1

CP315 = assay: as above; settings: P. falciparum in erythrocytes, SYBR Green DNA, 72 h; series mostly up to 28.7 µM
Summary of the method: as §1

CP329 = assay: as above; settings: P. falciparum in erythrocytes, SYBR Green DNA, 72 h; series mostly up to 28.7 µM
Summary of the method: as §1

DIV14 = assay: as above; settings: P. falciparum in erythrocytes, SYBR Green DNA, 72 h; series mostly up to 28.7 µM
Summary of the method: as §1

DIV17 = assay: as above; settings: P. falciparum in erythrocytes, SYBR Green DNA, 72 h; series mostly up to 28.7 µM
Summary of the method: as §1

DIV30 = assay: as above; settings: P. falciparum in erythrocytes, SYBR Green DNA, 72 h; series mostly up to 28.7 µM
Summary of the method: as §1

PC26 = assay: as above; settings: P. falciparum in erythrocytes, SYBR Green DNA, 72 h; series mostly up to 28.7 µM
Summary of the method: as §1

W2 = assay: as above; settings: P. falciparum in erythrocytes, SYBR Green DNA, 72 h; series mostly up to 28.7 µM
Summary of the method: as §1

[5] = biological target: Cytochrome P450 2C9 (Homo sapiens) (UniProt P11712); assay: qHTS Assay for Inhibitors and Substrates of Cytochrome P450 2C9 (AID 883); also: potency is read from the fitted curve at half-maximal effect; nearly all actives have a fitted effect of over 60% in size
Summary of the method: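 A luminogenic readout tracked human CYP2C9 (10nM) converting deoxyluciferin (100uM, at KM) in 25mM KPO4 during 60 min at 37C with regenerated NADPH. Values normalized to 57uM sulphaphenazole as complete inhibition.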

[6] = biological target: Calcium and integrin-binding protein 1 (Homo sapiens) (UniProt Q99828); assay: Confirmatory qHTS for Identification of Calcium Integrin Binding Protein 1 (CIB1) Competitor (AID 1508617); also: nearly all actives have a fitted effect of over 65% in size; also: potency is read from the fitted curve at half-maximal effect
Summary of the method: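 Confirmatory qHTS measures displacement of a FITC-alphaIIb peptide (100 nM) from CIB1-GST (1 uM) by fluorescence polarization. Calcium-containing HEPES buffer, pH 7.4; two 15 min room-temperature incubations.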

Measured: Potency

Chain of Cytochrome P450 2C9 (Homo sapiens) (P11712 whole entry, looked up): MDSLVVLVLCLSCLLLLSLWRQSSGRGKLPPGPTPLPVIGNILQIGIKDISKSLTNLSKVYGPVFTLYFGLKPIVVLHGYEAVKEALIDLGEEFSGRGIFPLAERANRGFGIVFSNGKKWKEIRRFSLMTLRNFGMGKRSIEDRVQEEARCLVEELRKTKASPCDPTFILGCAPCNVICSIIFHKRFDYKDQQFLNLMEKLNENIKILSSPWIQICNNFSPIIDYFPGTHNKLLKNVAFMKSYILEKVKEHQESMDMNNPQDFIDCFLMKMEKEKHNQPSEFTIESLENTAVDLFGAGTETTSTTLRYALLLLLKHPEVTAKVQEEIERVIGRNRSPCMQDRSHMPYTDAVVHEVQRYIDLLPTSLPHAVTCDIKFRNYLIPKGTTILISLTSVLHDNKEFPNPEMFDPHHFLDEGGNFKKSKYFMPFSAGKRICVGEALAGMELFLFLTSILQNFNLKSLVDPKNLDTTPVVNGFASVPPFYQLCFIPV
Chain of Calcium and integrin-binding protein 1 (Homo sapiens) (Q99828 whole entry, looked up): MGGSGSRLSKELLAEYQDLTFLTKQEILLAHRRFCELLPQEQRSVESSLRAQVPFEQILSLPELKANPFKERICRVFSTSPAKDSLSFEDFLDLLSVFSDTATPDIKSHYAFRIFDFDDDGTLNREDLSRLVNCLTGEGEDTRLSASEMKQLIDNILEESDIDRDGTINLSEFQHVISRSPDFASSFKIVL

CN1C(=O)CCC1c1cccnc1 (stereo unspecified)
not listed: [5] | [6]
inactive: all other assays above

N=C1Sc2ccccc2C2=NCCCN12
active: [5] 0.794 µM

CN=C(N)NCCCC(N)C(=O)O (stereo unspecified)
not listed: [1] | [5] | [6]
inactive: all other assays above

CC(C)(C)[C@]1(O)CCN2CC3c4ccccc4CCc4cccc(c43)[C@@H]2C1 (stereo partly specified)
active: [3] 36.1 µM | DIV14 10.7 µM | DIV17 15.1 µM | W2 5.36 µM
inactive: CP315 | CP329

CC(C)C[C@H]1C(=O)N2CCCC2[C@]2(O)O[C@](NC(=O)[C@@H]3C=C4c5cccc6[nH]c(Br)c(c56)C[C@H]4N(C)C3)(C(C)C)C(=O)N12 (stereo partly specified)
active: CP192 16.9 µM | CP203 9.53 µM | CP211 15.1 µM | CP268 12 µM | CP269 10.7 µM | CP297 10.7 µM | DIV14 3.38 µM | DIV17 3.79 µM | DIV30 5.36 µM | PC26 5.36 µM | W2 1.69 µM
inactive: [2] | [4]

COC(=O)c1c(-c2cc(OC)c(OC)c(OC)c2)c2ccc(OCc3ccccn3)cc2c(=O)n1-c1ccc(N)cc1
active: [5] 3.98 µM

COc1cc2c(cc1OC)C(c1ccccc1)CN(C)CC2 (stereo unspecified)
inactive: [2] | [3] | [4] | CP203 | CP211 | CP266 | CP315 | DIV30 | PC26

CCCC(=O)NCCc1c2n(c3ccc(OC)cc13)Cc1ccccc1-2
active: [5] 1.26 µM

O=C1CCCC2=C1C(c1ncccc1C(F)(F)F)N=C(Nc1nc3ccccc3o1)N2 (stereo unspecified)
inactive: [6]

O=C1CCCC2=C1C(c1cccnc1Br)N=C(Nc1nc3ccccc3o1)N2 (stereo unspecified)
inactive: [6]

CN(C)c1cnc2c(O)cccc2c1
inactive: [6]

COc1ccc(CCNC[C@@H](O)c2ccc(O)cc2)cc1OC
inactive: [2] | [3] | [4] | CP192 | CP211 | CP266 | CP268 | CP269 | CP315 | CP329

C=CCNc1oc(-c2ccc(Cl)cc2)nc1C#N
active: [6] 44.7 µM

NC[C@@H](O)c1ccc(O)c(O)c1
inactive: [1]
